# Test results as given in PubChem BioAssay (NCATS).
# Records with an inconclusive call do not appear. The source made the active and inactive calls. Calls follow the shape of the dose curve; as a rule, active = well fitted inhibition curve with a large enough effect; inconclusive = small, poorly fitted or top-dose-only effect; inactive = flat fitted curve, though single readings scatter.
# Molecular target: Ubiquitin carboxyl-terminal hydrolase 1 (Homo sapiens) (UniProt O94782)
# Test: Inhibitors of USP1/UAF1: Pilot qHTS (AID 504865); also: nearly all actives have a fitted effect of over 35% in size;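 as to activity change, negative = inhibition: rhodamine fluorescence freed from ubiquitin-rhodamine substrate followed over time; top concentration of the series differs between compounds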
# Conditions: purified USP1/UAF1, Ub-rhodamine cleavage fluorescence; series mostly up to 114 µM; activity change, negative = inhibition: at the top concentration
# Method in brief: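 USP1/UAF1 complex (1nM) preincubated with compound 15 min at room temperature, then Ub-Rho substrate (150nM final) added. Fluorescence read kinetically at 480/540 nm, 6 reads every 60 seconds. Buffer: 50mM HEPES pH 7.8, 0.5mM EDTA, 0.1 mg/ml BSA, 1mM TCEP, 0.01% Tween-20.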
# % is scaled to controls: 0 for no effect and ±100 for the full control effect; potency is read from the fitted curve at half-maximal effect.
# Ubiquitin carboxyl-terminal hydrolase 1 (Homo sapiens), sequence (O94782 whole entry, looked up): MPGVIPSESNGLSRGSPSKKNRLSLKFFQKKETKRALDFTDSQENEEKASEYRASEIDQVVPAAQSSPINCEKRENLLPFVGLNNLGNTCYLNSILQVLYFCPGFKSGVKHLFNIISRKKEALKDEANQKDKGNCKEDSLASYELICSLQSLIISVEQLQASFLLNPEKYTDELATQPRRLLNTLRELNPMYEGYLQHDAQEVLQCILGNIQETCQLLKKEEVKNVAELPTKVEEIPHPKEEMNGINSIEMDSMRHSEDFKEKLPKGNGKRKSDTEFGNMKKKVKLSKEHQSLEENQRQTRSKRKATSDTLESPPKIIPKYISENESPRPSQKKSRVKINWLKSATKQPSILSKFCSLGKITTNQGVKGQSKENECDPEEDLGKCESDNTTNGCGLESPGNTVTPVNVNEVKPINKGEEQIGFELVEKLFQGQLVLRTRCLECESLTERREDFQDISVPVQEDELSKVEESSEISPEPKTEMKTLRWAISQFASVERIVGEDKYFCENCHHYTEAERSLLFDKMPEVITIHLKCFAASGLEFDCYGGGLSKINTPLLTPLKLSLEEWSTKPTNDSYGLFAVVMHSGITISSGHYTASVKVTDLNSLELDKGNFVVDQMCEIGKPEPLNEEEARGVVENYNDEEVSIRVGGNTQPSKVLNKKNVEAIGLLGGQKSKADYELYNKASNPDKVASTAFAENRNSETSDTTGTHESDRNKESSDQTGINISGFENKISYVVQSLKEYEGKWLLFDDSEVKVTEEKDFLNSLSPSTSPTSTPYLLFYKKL
Compound,"activity change, negative = inhibition",Potency
CN1CCCC(=C(c2cccs2)c2cccs2)C1,-4.47% (inactive),
CN1c2ccccc2C(NCCCCCCC(=O)O)c2ccc(Cl)cc2S1(=O)=O (stereo not given),-7.33% (inactive),
O=C(CCl)c1ccc(Oc2ccc(C(=O)CCl)cc2)cc1,,56.2 µM (active)
CCCCNCC(O)c1ccc(O)cc1 (stereo not given),-4.22% (inactive),
CC(N)Cc1ccc(O)cc1 (stereo not given),4.66% (inactive),
COC1=CC=C2[C@H]3Cc4ccc(OC)c5c4[C@@]2(CCN3C)[C@H]1O5,-13% [at 54.9 µM] (inactive),
CCON=O,-0.412% (inactive),
COC([CH2][Hg])CNC(=O)c1ccccc1OCC(=O)O (stereo not given),-5.23% (inactive),
O=[N+]([O-])c1cc(I)c(O)c(I)c1,-12.5% (inactive),
O=Cc1ccco1,0.786% (inactive),
O=C(OCCN1CCCCC1)C(O)(c1ccccc1)c1ccccc1,-7.71% (inactive),
O=C(NC(=O)c1c(F)cccc1F)Nc1ccc(Cl)c(Oc2ncc(C(F)(F)F)cc2Cl)c1,-7.63% (inactive),
c1cc2c(c(NC3=NCCN3)c1)CCCC2,-6.05% (inactive),
C=CCN1CC[C@]23c4c5ccc(O)c4O[C@H]2[C@@H](O)C=C[C@H]3[C@H]1C5,-6.13% (inactive),
CCC1(C)CC(=O)NC(=O)C1,9.63% [at 54.9 µM] (inactive),
CCC1(CC)C(=O)NC(=O)N(C)C1=O,-0.485% (inactive),
O=C1CCCCC1CN1CCCCC1 (stereo not given),-2.44% (inactive),
F/C(COc1ccc2c(c1)[nH]c1ccccc12)=C1/CN2CCC1CC2,-6.77% (inactive),
O=C1CN(O)C(c2ccccc2)=c2cc(Cl)ccc2=N1,-7.12% (inactive),
Clc1ccc(Cl)cc1,2.03% (inactive),

Compound,"activity change, negative = inhibition",Potency
CCC1(c2ccccc2)C(=O)NC(=O)N(C)C1=O (stereo not given),-6.05% (inactive),
CCCC(=O)OC(C(Cl)(Cl)Cl)P(=O)(OC)OC (stereo not given),-0.402% (inactive),
C[C@]12CCC(=O)C[C@@H]1CC[C@@H]1[C@@H]2CC[C@]2(C)[C@@H](O)CC[C@@H]12,-8.29% (inactive),
CCCC(C)(COC(N)=O)COC(=O)NC1CC1 (stereo not given),-12% (inactive),
[N-]=[N+]=CC(=O)OCC(N)C(=O)O (stereo not given),-12.1% (inactive),
O=C(O)C(Cl)(Cl)Cl,-2.14% (inactive),
CC(=O)O[C@H]1CC[C@H]2[C@@H]3CCC4=CC(=O)CCC4=C3C=C[C@]12C,-19.2% (inactive),
COc1ccc2c3c1O[C@H]1C(=O)CC[C@H]4[C@@H](C2)N(C)CC[C@]314,-8.03% (inactive),
CCC(=O)O[C@@](Cc1ccccc1)(c1ccccc1)[C@@H](C)CN(C)C,3.33% [at 54.9 µM] (inactive),
c1csc(C2(N3CCCCC3)CCCCC2)c1,-10.3% (inactive),
Oc1cc(Cl)c(Cl)cc1Cl,-13.5% (inactive),
Oc1cccc[c]1[Hg][Cl],,44.7 µM (active)
CCC1(c2ccccc2)C(=O)NC(=O)NC1=O,-3.56% (inactive),
CC(=O)OC1CN2CCC1CC2 (stereo not given),2.7% (inactive),
CCNC(C)Cc1cccc(C(F)(F)F)c1 (stereo not given),-3.06% (inactive),
CNC1(c2ccccc2Cl)CCCCC1=O (stereo not given),,inactive
CCOc1ccc2c3c1O[C@H]1[C@@H](O)C=C[C@H]4[C@@H](C2)N(C)CC[C@@]341,-8.08% (inactive),
CCC1(c2ccccc2)C(=O)NC(=O)N(C(=O)c2ccccc2)C1=O (stereo not given),0.385% (inactive),
CCC1C(C)=NN=C(c2ccc(OC)c(OC)c2)c2cc(OC)c(OC)cc21 (stereo not given),-12.2% (inactive),
Clc1ccc(C2(Cn3cncn3)OCCO2)c(Cl)c1,-4.41% (inactive),
